Sampled rows, rich in hits. Any-hit rate of the full collection: about 7.2%.
Bfl-1 A1 inh: caspase 3/7 activation in MEF A1-2A-BIM cells, primary screen, A1 inhibitor project, cell-based, luminescence, HTS. Caspase-Glo 3/7 luminescence, 3 h; percent of clofoctol response, vehicle zero. caspase activation, % (concentration not given with the values). hit rate 0.066% among 330,000. AID 2462, 2010;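 active means over half of replicate activation scores above 10%, or exactly half above 10 with the replicate mean above 10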
ALR inh: inhibitors of human ALR sulfhydryl oxidase, primary screen, biochemical, H2O2 detection, HRP-luminol luminescence, single point; FAD-linked sulfhydryl oxidase ALR (Homo sapiens), P55789; purified ALR, DTT oxidation; inhibition, % (concentration not given with the values); hit rate 3.8% among 290,000; AID 485317, 2010;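 active means mean replicate inhibition above about 79%, with every replicate also reaching it, limit read from the data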
Target sequence (P55789 whole entry, looked up): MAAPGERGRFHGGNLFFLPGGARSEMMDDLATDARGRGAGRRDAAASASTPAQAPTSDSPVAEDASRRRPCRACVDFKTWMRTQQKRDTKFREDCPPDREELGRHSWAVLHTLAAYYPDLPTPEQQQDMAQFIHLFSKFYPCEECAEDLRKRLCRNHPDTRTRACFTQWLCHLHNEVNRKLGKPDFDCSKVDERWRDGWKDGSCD
AHR act: AHR activators, primary screen, cell-based, luminescence, luciferase reporter, human; Aryl hydrocarbon receptor (Homo sapiens), P35869; AHR-responsive luciferase reporter cells; activation, % at 5 µM; hit rate 2.5% among 320,000; AID 2796, 2010; in the data active means activation above about 47%;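 further: 0% = vehicle wells and 100% = reference agonist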
Efflux pump inh: inhibitors of Candida efflux pumps in yeast, primary screen, S. cerevisiae, Nile Red, multiplex. S. cerevisiae Candida pump triplex. inhibition, % at 10 µM. hit rate 0.44% among 330,000;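 active means plate passing quality check with inhibition over a set limit, or well fluorescence over plate mean plus 4 SD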;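 further: Nile Red retained in pooled yeast measured as flow cytometry median fluorescence; 0% = buffer negative control and 100% = Enniatin B positive control; higher means more Nile Red kept so more efflux inhibition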
VLA-4 inh: inhibition in human VLA-4 binding assay, primary screen, VLA-4 allosteric modulator project, MLPCN library, flow cytometry, VLA-4 expressing cells. inhibition, % (about 7 µM as worked out from the volumes in the protocol). hit rate 0.2% among 330,000. ligand binding flow cytometry; in the data active means inhibition above about 50%
SUMO Mot1 rescue: yeast Mot1-301 growth rescue at high temperature, primary screen, SUMOylation pathway inhibitor project, S. cerevisiae, ATP luminescence, 38.5C. growth rescue, % at 18.8 µM. hit rate 1% among 320,000. S. cerevisiae Mot1-301 growth rescue; percent above DMSO median, 100 means doubled;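 active means every valid replicate shows activation above 250% relative to neutral control wells; inactive means the rest, any valid replicate at or below 250%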;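 further: OY570 slx delta 5 strain wells were the positive control but not used for scaling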
Cmpd fluor yeast: compound fluorescence in yeast efflux pump counter-screen; shares compounds with Efflux pump inh; S. cerevisiae AD/pABC3, flow cytometry; fluorescence ratio to DMSO, % at 10 µM; hit rate 4% among 1,700; AID 588517;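 active means fluorescence ratio to DMSO above its plate's cutoff, the plate mean ratio plus 5 SD, cut at about 210% in these data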;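 further: unstained yeast with no Nile Red so the signal is compound autofluorescence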
CaMdr1 efflux inh: inhibitors of Candida albicans Mdr1 efflux, confirmation, flow cytometry, singleplex, Cherry Pick1 set | shares compounds with Efflux pump inh | S. cerevisiae AD/CaMDR1, Nile Red efflux | inhibition, % at 10 µM | hit rate 1% among 1,700; in the data active means inhibition above about 26%;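 further: 0% = DMSO vehicle and 100% = reference inhibitor; higher means more Nile Red retained so more efflux inhibition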
CaCdr2 efflux inh: inhibitors of Candida albicans Cdr2 efflux pump, confirmation, S. cerevisiae AD/CaCDR2, flow cytometry, cherry pick 1, singleplex; hit rate 4% among 1,700; Nile Red retention ratio vs DMSO, % at 10 µM; shares compounds with Efflux pump inh; Nile Red retention; in the data active means Nile Red retention ratio vs DMSO above about 190%;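 further: higher ratio means more blocking of Cdr2 efflux of the dye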
CaCdr1 efflux inh: inhibitors of Candida albicans Cdr1 efflux pump, confirmation, S. cerevisiae AD/CaCDR1, flow cytometry, cherry pick 1, singleplex. shares compounds with Efflux pump inh. Nile Red efflux. inhibition, % at 10 µM. hit rate 1% among 1,700. AID 588522, 2011;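 active means inhibition above the screen-wide mean plus twice its standard deviation, cut at about 32% in these data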
An asterisk follows results filed as active; i = inactive; ? = inconclusive; · = not tested or not shown.

SMILES	Bfl-1 A1 inh	ALR inh	AHR act	Efflux pump inh	VLA-4 inh	SUMO Mot1 rescue	Cmpd fluor yeast	CaMdr1 efflux inh	CaCdr2 efflux inh	CaCdr1 efflux inh
N#CCCN(CCC#N)S(=O)(=O)c1ccc(C(=O)Nc2nnc(C3=COCCO3)o2)cc1	1	-17	-3	0	-3	-2	·	·	·	·
O=C(COC(=O)c1ccc(S(=O)(=O)N2CCCCC2)cc1)NCc1ccco1	0	-2	1	1.6*	33	-11	103	0	103	0
COc1cc2c(cc1OC)C(C)N(S(=O)(=O)c1cn(C)cn1)CC2 (centres undefined)	1	-8	-2	0	-5	-18	·	·	·	·
CC(=O)c1oc2ccccc2c1N	1	-2	7	0	8	19	·	·	·	·
O=C1C(Cc2ccccc2)Nc2ncnc(N3CCN(c4ccccc4)CC3)c2N1Cc1ccccc1 (centres undefined)	0	-17	3	0	1	-5	105	0	87	0
Cc1ccc(S(=O)(=O)c2cc3c(=O)n4ccccc4nc3n(CCc3ccccc3)c2=N)cc1	0	4	-4	0.4*	-9	-2	108	0	116	0
COc1ccc(CC(=O)NNc2ncnc3c2cnn3C)cc1	1	52	-1	0	6	6	·	·	·	·
N#C/C(=C\c1ccc(-c2cccc(C(F)(F)F)c2)o1)C(=O)Nn1cnnc1	?	7	4	0	12	6	·	·	·	·
O=C(NCCO)/C(=C\c1ccc(Br)cc1)NC(=O)c1cccs1	-1	-2	-1	7.5*	6	7	103	0	96	0
COc1ccc(NC(=O)CSc2nnc(Cc3cccn3C)n2CCc2ccccc2)c(OC)c1	1	0	2	6.7*	-6	-10	79	0	91	0
Cc1nc2sccn2c(=O)c1S(=O)(=O)NC(C)c1ccccc1 (centres undefined)	·	-1	-1	0	18	0	·	·	·	·
O=C(COC(=O)c1ccccc1Br)NCCN1C(=O)CSC1=O	1	-4	-1	1.1*	6	-7	99	0	93	0
CCOC(=O)C1NN=C(C(=O)c2ccccc2)C1c1ccc(OC)cc1 (centres undefined)	-1	-3	-2	1.4*	3	2	100	0	112	0
Cc1ccc(OCC(=O)N/N=C\c2cccn2C)c([N+](=O)[O-])c1	-3	1	6	0	21	99	·	·	·	·
O=c1oc2ccccc2c(N2CCCCC2)c1[N+](=O)[O-]	0	-1	3	1.2*	9	-19	100	0	98	0
Cc1ccc(C(=O)NCc2ccc(Cl)cc2)cc1S(=O)(=O)N1CCCCC1	-1	·	1	0	12	-10	·	·	·	·
COc1cc(NC(=O)C2CCCCN2)ccc1OCC(C)C (centres undefined)	0	-11	14	0.5*	6	3	98	0	100	0
Cn1cnnc1SCC(=O)Nc1ccc(Oc2ccccc2)cc1	-1	1	14	0	3	-2	·	·	·	·
O=C(CSc1ccc2nnc(-c3cccnc3)n2n1)NCc1ccc2c(c1)OCO2	0	-9	14	0	24	-3	·	·	·	·
c1ccc2c(-c3ccc(OCCN4CCCCC4)cc3)c(-c3ccsc3)sc2c1	2	-3	-1	0	20	256	·	·	·	·
O=C1CCC(C(=O)OCC(=O)Nc2ccc(Cl)cc2C(F)(F)F)=NN1	0	·	2	0	-2	-5	·	·	·	·
O=C(O)C(Cc1c[nH]c2ccccc12)NS(=O)(=O)c1cccc2nsnc12 (centres undefined)	0	-18	30	24*	2	-4	79	0	95	0
O=C(NCCc1ccccc1)C1CCCN1S(=O)(=O)c1ccccc1 (centres undefined)	0	0	2	0	4	7	·	·	·	·
O=C(Cc1c2ccccc2nc2ccccc12)c1ccccc1	0	-21	28	15*	0	25	92	0	106	0
Cc1ccc(C)c(C(=O)CCC(=O)NCc2ccc(Cl)cc2)c1	-1	-6	-3	0	15	14	·	·	·	·
SMILES	Bfl-1 A1 inh	ALR inh	AHR act	Efflux pump inh	VLA-4 inh	SUMO Mot1 rescue	Cmpd fluor yeast	CaMdr1 efflux inh	CaCdr2 efflux inh	CaCdr1 efflux inh
CCC1=C(OC(=O)N(CC)CC)N2C(=O)OC(=NCCc3c[nH]c4ccccc34)[C@]2(Cc2ccccc2)[C@H]2C1=CC[C@H]1C(=O)N(C)C(=O)[C@H]12	0	-16	2	96*	16	-2	112	39*	125	1
COc1ccc(CCNC(=O)C2CCN(S(=O)(=O)N3CCCCC3)CC2)cc1OC	1	-12	0	0	6	0	·	·	·	·
Cc1cc(NC(=O)CCC(=O)N(Cc2ccco2)C(C(=O)NC2CCCC2)c2ccccc2C)no1 (centres undefined)	0	1	1	0	-4	-7	85	0	90	0
COc1ccc(NC(=O)/C(C#N)=C/c2ccc(OCc3ccccc3F)cc2)cc1	0	-1	-2	6.5*	-9	7	96	0	100	0
O=C(Cc1ccc(F)cc1)OCC(=O)N1CCN(S(=O)(=O)c2ccc(Cl)cc2)CC1	0	1	-3	0.5*	2	-10	105	0	95	0
O=C(O)COc1ccccc1/C=C1\SC(=S)N(NC(=O)c2ccccc2O)C1=O	1	63	8	0	16	11	·	·	·	·
COc1cc(/C=N/N2CCN(c3ccc(Cl)cc3)CC2)cc(OC)c1OC(C)=O	0	47	-8	1.2*	1	5	89	0	108	0
